High-throughput results: PubChem, National Center for Advancing Translational Sciences (NCATS)
Most compounds without a hit are left out; they make up all but 19% or so of the library.
HepG2 tox = kills HepG2 cells in TGF-b inhibitor counter-screen | Potency, µM (top dose mostly 46.1 µM), most hits filed as cytotoxic | HepG2 CAGA-GFP viability, ATP luminescence, 18 h | hit rate 0.76% among 410,000
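CellTiter-Glo luminescence gave cytotoxicity after 18 hours at 37 degrees C. The cells were HepG2 CAGA-GFP in 1% FBS DMEM, stimulated with 500 pg/mL TGF-beta after compound addition. %Activity was normalised to no-cell wells (complete cell-killing) and DMSO (no toxicity), and curves were fitted and classified.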
S-ASM inh = human S-ASM enzyme inhibition; placental ASM, HMU-PC fluorogenic substrate, 60 min; P17405; AID 504937; Potency, µM (doses to about 57.5 µM), hits mostly inhibitors; hit rate 0.006% among 340,000
Target sequence (P17405 47-631 limits assumed): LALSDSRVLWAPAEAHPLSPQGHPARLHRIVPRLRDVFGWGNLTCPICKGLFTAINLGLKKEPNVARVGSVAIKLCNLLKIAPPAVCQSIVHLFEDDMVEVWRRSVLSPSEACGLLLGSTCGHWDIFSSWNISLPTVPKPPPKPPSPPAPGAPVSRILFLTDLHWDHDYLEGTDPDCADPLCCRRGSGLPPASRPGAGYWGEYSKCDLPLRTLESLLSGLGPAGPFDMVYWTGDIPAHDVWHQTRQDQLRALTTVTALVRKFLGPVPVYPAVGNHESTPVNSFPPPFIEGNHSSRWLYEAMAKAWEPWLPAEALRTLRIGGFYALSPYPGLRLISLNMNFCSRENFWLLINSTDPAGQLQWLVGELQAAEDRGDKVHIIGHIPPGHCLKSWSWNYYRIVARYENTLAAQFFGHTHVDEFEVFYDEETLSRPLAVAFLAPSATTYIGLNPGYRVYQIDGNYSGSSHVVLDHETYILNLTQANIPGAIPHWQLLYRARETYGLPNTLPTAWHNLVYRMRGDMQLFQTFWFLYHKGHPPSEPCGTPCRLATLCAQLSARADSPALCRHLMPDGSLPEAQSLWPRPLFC
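HMU-PC0 cleavage (9 uM final) by human placental ASM, 60 min at 37 °C following 10 min compound exposure at RT; stopped at pH 10, fluorescence Ex 386/Em 447 nm.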
IL-1B inflam inh = blocks inflammasome-driven IL-1 beta release | THP-1 LPS/ATP IL-1B secretion, AlphaLISA, 16 h; hits give low values | activity change, % at 57.5 µM | hit rate 4.7% among 360,000 | AID 743279; in the data active = activity change below about -50%; inconclusive = mostly about -30% to -49%
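Secreted IL-1B measured by AlphaLISA bead assay after 16 h compound exposure of THP-1 cells; compounds (final up to 57.5 uM) added 1 h before LPS (250 ng/mL) and ATP (1.25 mM) stimulation; lower signal means less secretion.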
TGFb SMAD3 inh = TGF-b pathway inhibition; Potency, µM (titrated, usually from 46.1 µM), most hits filed as inhibitors; hit rate 1.2% among 410,000; HepG2 CAGA-GFP TGF-b/SMAD3 reporter, GFP fluorescence, 18 h; TGF-beta stimulated, 500 pg/mL final; note: nearly all actives have a fitted effect of over 65% in size
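Read-out: total well GFP (ex488/em500-530) summed from mean per-cell fluorescence. Cells: HEPG2 CAGA-GFP, 1% FBS DMEM, 18 h at 37 degrees C with 500 pg/mL final TGF-beta. Unstimulated wells served as the full-inhibition control; stimulated DMSO wells = 0%.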
DT40 TDP1 CPT = DT40-hTDP1 cell growth loss with CPT; chicken DT40 Tdp1-/-;hTDP1 cells + 20 nM CPT, ATP luminescence, 48 h; Potency, µM (series often up to 46.2 µM), actives largely listed as inhibitors; hit rate 12% among 420,000; AID 686979; note: nearly all actives have a fitted effect of over 55% in size
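Cell growth measured by CellTiter-Glo luminescence after a minimum 48 h, 37 C compound exposure with 20 nM CPT in Tdp1-knockout DT40 cells stably expressing hTDP1, seeded 400/well; qHTS titration format.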
TDP1 cell noCPT = qHTS for Inhibitors of human tyrosyl-DNA phosphodiesterase 1 (TDP1): qHTS in cells in absence of CPT; DT40 Tdp1-/- hTDP1 cells, no CPT, ATP luminescence, 48 h; Potency, µM (top dose mostly 46.2 µM), usual class: inhibitors; hit rate 15% among 420,000; AID 686978, 2013; note: nearly all actives have a fitted effect of over 55% in size
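Growth of hTDP1-complemented DT40 Tdp1-knockout cells is measured by ATP luminescence after at least 48 hr compound exposure at 37 °C, with DMSO substituting for the 20 nM CPT used in the parallel screen.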
Numbers stand for hits; 0 = inactive; ? = inconclusive; - = no result shown. Unless noted, calls come from the whole dose curve; as a rule, active = well fitted curve in the direction sought with a large enough effect; inconclusive = small, poorly fitted or top-dose-only effect, or another doubt; inactive = no such curve, though single readings can be large; an effect the other way counts as inactive or inconclusive.

SMILES	HepG2 tox	S-ASM inh	IL-1B inflam inh	TGFb SMAD3 inh	DT40 TDP1 CPT	TDP1 cell noCPT
COc1ccc(CNC(=O)C2CCN(c3cc(C(=O)Nc4cccc(OC)c4)ccn3)CC2)cc1	0	0	0	0	?	?
COc1ccc(-c2nc3ccc(Cl)cn3c2Cc2ccsc2)cc1OC	0	-	0	?	?	?
CCOC(=O)c1ccc(N2CCN(c3cccc(Cl)c3)CC2)c(NC(=O)Nc2ccc(OC)cc2OC)c1	0	-	-	0	0	0
CC(C)(C)OC(=O)C[C@H]1C/C=C\C[C@@H](CC(=O)N(CCO)Cc2ccccc2)C(=O)N[C@@H](c2ccccc2)COC1=O	0	0	0	0	?	?
Cc1c(O)ccc(/C(Cc2ccc3ccccc3n2)=N\O)c1O	0	0	-67	?	21µM	21µM
Cc1nnc(NC(=O)c2cc(S(=O)(=O)N3CCCCC3)ccc2Cl)s1	0	0	0	0	0	0
CCN(CC(=O)Nc1c(F)cccc1F)C(=O)c1n[nH]c2ccccc12	0	0	0	0	0	0
CCCn1c(N2CCN(C(=O)/C=C/C(=O)O)CC2)nc2ccccc21	0	0	0	0	0	0
CC(=O)c1cc2c(=O)c3cc(C)ccc3oc2nc1C	0	0	0	0	?	?
O=C(O)Cc1csc(-c2ccccc2)n1	0	0	0	0	0	0
CCOC(=O)c1c(NC(=O)CC2SC(N)=NC2=O)sc(C)c1C (configuration not stated)	0	0	0	0	23µM	0
COc1ccc(S(=O)(=O)N2CCN(Cc3nc4ccc(C)cc4o3)CC2)cc1OC	0	-	-	0	?	0
COc1cccc2cc(C(=O)Nc3ccc(CC(=O)O)cc3)c(=O)oc12	0	-	-	0	-	-
COc1ccc(-c2nn(-c3ccccc3)cc2/C=N/N=C(N)N)cc1OC	0	0	?	?	23µM	13µM
NC(=O)CSc1nc(C2CC2)nc2sc3c(c12)CCCC3	0	0	0	0	0	0
CCOC(=O)c1ccc(NC2=CC(c3ccc(O)c(OCC)c3)N(c3ccc(C(=O)OCC)cc3)C2=O)cc1 (configuration not stated)	0	-	-	0	13µM	13µM
COc1ccc(CCNC(=O)CSc2ccc3nnc(CCNC(=O)c4ccc(C)cc4)n3n2)cc1OC	0	0	0	0	0	0
Brc1ccc2ncnc(Nc3ccc(N4CCOCC4)cc3)c2c1	0	0	0	0	12µM	9.2µM
Cc1sc(NC(=O)c2cccc([N+](=O)[O-])c2)c(C(N)=O)c1-c1ccc(C(C)(C)C)cc1	0	0	0	0	?	21µM
O=[N+]([O-])c1nn(-c2ccc(Cl)cc2)n(O)c1=NCc1ccncc1	0	0	?	?	5.17µM	10.3µM
O=C(CSc1c2c(nc3cc(Cl)ccc13)CCCC2)NCCN1CCOCC1	0	0	-91.5	0	?	?
Cc1oc2ccc(O)c(CN(C)Cc3ccccc3)c2c1C(=O)Nc1ccccc1	1.8µM	-	-	?	9.2µM	8.2µM
Cc1ccccc1N(CC(=O)NCCSc1ccccn1)S(=O)(=O)c1ccccc1	0	0	0	?	0	?
O=C(Nc1ccc(F)c(F)c1)c1ccc(-n2cncn2)c([N+](=O)[O-])c1	0	0	?	0	8.2µM	?
CCCCCCCNC(=O)C1(CC2CC(c3cccc(Br)c3)=NO2)CCN(C(=O)c2ccccc2)CC1 (configuration not stated)	0	0	0	0	?	?
SMILES	HepG2 tox	S-ASM inh	IL-1B inflam inh	TGFb SMAD3 inh	DT40 TDP1 CPT	TDP1 cell noCPT
COc1ccc(CCNc2nc3cc(OC)c(OC)cc3c3nc(-c4cccnc4)nn23)cc1OC	0	-	-	0	0	0
CCCc1nc2ccccc2n2c(-c3ccccc3)c3c(=O)n(C)c(=O)n(C)c3c12	0	-	-	0	13µM	?
CCc1ccc(-n2nc3cc(C)c(NC(=O)c4cc(OC)cc(OC)c4)cc3n2)cc1	0	-	-	0	0	0
O=C(Nc1ccon1)Nc1ccc(F)cc1F	0	0	0	0	0	0
C[C@@H]1C=C(C(=O)NCc2nc3ccccc3[nH]2)O[C@H](OCc2ccc(CO)cc2)C1	0	0	0	0	16.4µM	?
Cc1ccc(N(C)S(=O)(=O)c2cccc(C(=O)N(C)Cc3cnn(-c4ccccc4)c3)c2)cc1	0	0	-80.9	?	?	?
COc1ccc(-c2cc3nc(NCc4ccc(NC(C)=O)cc4)n(C)c(=O)c3s2)cc1OC	0	-	0	0	0	0
CCC(=O)N1CCN(c2nc3ccc(Br)cc3s2)CC1	0	0	0	?	?	18µM
Cc1sc2c(c1C)c(=O)n(-c1cccc(C(F)(F)F)c1)c(=O)n2Cc1ccc(F)cc1	0	-	-	0	?	?
CN(c1ccccc1)S(=O)(=O)c1ccc(Cl)c(C(=O)NCc2ccco2)c1	0	0	0	0	?	?
C=CCC1(CC=C)CCCN1C(=O)c1cc(COc2ccc(F)c(F)c2)on1	0	0	0	0	18.4µM	?
COc1ccc(Cl)cc1NC(=O)c1c(NCc2sccc2C)sc2c1CCCC2	0	-	-	?	?	20.6µM
CCOc1ccc(/C=C/C(=O)Nc2cccc(C(C)=O)c2)cc1	0	0	0	0	0	0.581µM
COc1cccc(-n2c(SCc3ccccn3)nc3c(c2=O)SCC3)c1	0	0	0	0	0	?
Cc1ccccc1[C@H](NC1c2ccccc2C=Cc2ccccc21)P(=O)(c1ccccc1)c1ccccc1	-	-	-74	-	?	?
CCOc1ccccc1CN1CCN(CCCc2ccccc2)CC1CCO (configuration not stated)	0	0	0	0	?	?
Cc1ccc(N2CC(C(=O)NC3CCCCCC3)CC2=O)cc1 (configuration not stated)	0	-	0	0	0	0
Cc1cccn2c(=O)cc(COc3cccc(NC(=O)c4ccccc4F)c3)nc12	0	-	-	0	?	?
COC(=O)C[C@@H]1CC[C@@H](NC(=O)C2CCC2)[C@@H](CO)O1	-	-	0	-	0	0
COc1cc(/C=N/NC(=O)CNC(=O)c2ccncc2)ccc1O	0	0	0	0	0	0
COC(=O)c1c(-c2cccnc2)csc1NC(=O)c1cc(C)on1	0	0	0	0	?	16µM
O=[N+]([O-])c1cc(S(=O)(=O)N2CCCCCC2)ccc1Cl	0	0	-103.5	0	?	8.2µM
